# Test results published in PubChem BioAssay (NCATS).
# “And” between values parts separate entries of the source, which are not always exact repeats. Identical values can stand only once. Results filed as inconclusive are left out. Where a structure was tested more than once in an assay, its records may differ in their call. The source made the active and inactive calls. Unless noted, calls come from the whole dose curve; as a rule, active = well fitted curve in the direction sought with a large enough effect; inconclusive = small, poorly fitted or top-dose-only effect, or another doubt; inactive = no such curve, though single readings can be large; an effect the other way counts as inactive or inconclusive.
# Tests used:
# [1] = AP1 Signaling Pathway (AID 357; active = well fitted curve in either direction with a large enough effect, not every such curve was filed as active;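 note: ME-180 reporter cells stimulated with EGF at its EC50 level; % is set by controls: 0 for no effect and ±100 for the full control effect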); details: ME-180 AP-1-bla reporter, EGF-induced, beta-lactamase ratio, 5 h; at 17.2 µM (top of the series)
# Method in brief: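 In this screen, ME-180 cells in Opti-MEM with 0.5% dialyzed FBS received EC50 EGF and compound titrations for 5 h. AP-1 reporter beta-lactamase was detected via CCF4 ratio, giving AC50 for positive and negative modulators.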
# [2] = molecular target: Cytochrome P450 1A2 (Homo sapiens) (UniProt P05177); assay: p450-cyp1a2 (AID 410; calls by dose curve; note: potency is the fitted concentration of half-maximal effect)
# Cytochrome P450 1A2 (Homo sapiens), sequence (P05177 whole entry, looked up): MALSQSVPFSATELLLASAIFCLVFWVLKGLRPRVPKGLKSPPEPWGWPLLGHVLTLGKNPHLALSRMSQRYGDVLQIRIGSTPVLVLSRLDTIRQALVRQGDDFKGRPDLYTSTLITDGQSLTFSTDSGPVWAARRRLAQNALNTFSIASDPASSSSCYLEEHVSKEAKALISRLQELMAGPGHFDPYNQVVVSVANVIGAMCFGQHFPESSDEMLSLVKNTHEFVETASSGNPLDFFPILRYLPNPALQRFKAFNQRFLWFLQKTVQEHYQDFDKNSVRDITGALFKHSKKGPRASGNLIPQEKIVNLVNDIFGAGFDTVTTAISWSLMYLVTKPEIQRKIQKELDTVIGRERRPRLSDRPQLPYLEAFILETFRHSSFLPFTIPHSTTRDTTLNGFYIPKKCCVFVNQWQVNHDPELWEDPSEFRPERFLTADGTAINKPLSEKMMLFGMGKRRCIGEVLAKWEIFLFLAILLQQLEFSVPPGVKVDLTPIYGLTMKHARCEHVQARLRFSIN
# Method in brief: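 Read-out is luminescence from luciferin produced by CYP1A2 demethylation of Luciferin-ME (100uM, at Km). Detection reagent stopped the 60 min NADPH-dependent reaction; signals were normalized to 57 uM furafylline.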
# [3] = Stat Signaling Pathway (AID 446; active = well fitted curve in either direction with a large enough effect, not every such curve was filed as active;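 note: ME-180 cervical cancer cells given 40 pM IL-6 alongside compound; SIE-controlled beta-lactamase reporter measured as 460/530 nm FRET emission ratio; % is set by controls: 0 for no effect and ±100 for the full control effect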); details: ME-180 (cervical carcinoma) SIE beta-lactamase reporter, IL-6 stimulated, 5 h; at 17.2 µM (top of the series)
# Method in brief: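 Compound effects on IL-6-induced STAT reporter activity were measured in ME-180 cells. After overnight culture, cells were co-treated with 40 pM IL-6 for 5 hrs before beta-lactamase substrate loading at room temperature.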
# [4] = molecular target: Glucocorticoid receptor (Homo sapiens) (UniProt P04150); assay: GR-GFP Redistribution (AID 450;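 active = compounds whose dose series gives a full or clear partial fitted curve of increased nuclear translocation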; note: potency is the fitted concentration of half-maximal effect); details: U2OS GR-GFP nuclear translocation, laser cytometry, 2 h
# Glucocorticoid receptor (Homo sapiens), sequence (P04150 whole entry, looked up, the tested form may be a part): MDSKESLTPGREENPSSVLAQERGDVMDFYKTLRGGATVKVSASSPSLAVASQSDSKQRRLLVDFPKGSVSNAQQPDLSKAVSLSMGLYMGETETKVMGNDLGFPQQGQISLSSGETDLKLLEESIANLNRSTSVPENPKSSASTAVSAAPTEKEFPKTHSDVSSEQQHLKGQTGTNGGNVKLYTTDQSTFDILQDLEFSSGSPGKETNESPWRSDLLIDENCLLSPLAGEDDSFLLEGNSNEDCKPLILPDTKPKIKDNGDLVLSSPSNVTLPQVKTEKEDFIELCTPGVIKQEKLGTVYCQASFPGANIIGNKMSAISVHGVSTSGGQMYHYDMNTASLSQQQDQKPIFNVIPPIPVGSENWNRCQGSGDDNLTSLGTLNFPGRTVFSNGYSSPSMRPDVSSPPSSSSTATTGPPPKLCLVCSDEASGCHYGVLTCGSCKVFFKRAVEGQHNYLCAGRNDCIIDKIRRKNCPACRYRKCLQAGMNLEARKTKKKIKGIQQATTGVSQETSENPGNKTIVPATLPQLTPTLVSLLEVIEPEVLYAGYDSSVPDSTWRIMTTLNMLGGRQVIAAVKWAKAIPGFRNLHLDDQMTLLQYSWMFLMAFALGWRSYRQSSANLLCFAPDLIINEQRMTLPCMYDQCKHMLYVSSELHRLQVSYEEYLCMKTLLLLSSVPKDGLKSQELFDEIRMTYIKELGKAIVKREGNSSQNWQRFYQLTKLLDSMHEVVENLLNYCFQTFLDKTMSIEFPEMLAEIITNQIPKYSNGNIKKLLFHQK
# [5] = molecular target: Glucocorticoid receptor (Homo sapiens) (UniProt P04150); assay: GR-EFC Redistribution (AID 451; calls by dose curve; note: potency is the fitted concentration of half-maximal effect); details: CHO-K1 GR-EFC translocation, beta-gal luminescence, 2 h
# Method in brief: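 Translocation of GR-ED fusion to nuclear EA restores b-gal, read by luminescence after 1 h room-temperature detection. Engineered CHO-K1 biosensor cells, 1,000/well, exposed 2 h at 37 C to titrations up to 46 uM final.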
# [6] = molecular target: 3',5'-cyclic-AMP phosphodiesterase 4B (Homo sapiens) (UniProt Q07343); assay: qHTS Assay for Inhibitors of PDE-IV (AID 607; active = well fitted activation curve with a large enough effect in the main read-out, with a control signal flat, not every such curve was filed as active; note: % of control where 0% means no effect)
# 3',5'-cyclic-AMP phosphodiesterase 4B (Homo sapiens), sequence (Q07343 whole entry, looked up): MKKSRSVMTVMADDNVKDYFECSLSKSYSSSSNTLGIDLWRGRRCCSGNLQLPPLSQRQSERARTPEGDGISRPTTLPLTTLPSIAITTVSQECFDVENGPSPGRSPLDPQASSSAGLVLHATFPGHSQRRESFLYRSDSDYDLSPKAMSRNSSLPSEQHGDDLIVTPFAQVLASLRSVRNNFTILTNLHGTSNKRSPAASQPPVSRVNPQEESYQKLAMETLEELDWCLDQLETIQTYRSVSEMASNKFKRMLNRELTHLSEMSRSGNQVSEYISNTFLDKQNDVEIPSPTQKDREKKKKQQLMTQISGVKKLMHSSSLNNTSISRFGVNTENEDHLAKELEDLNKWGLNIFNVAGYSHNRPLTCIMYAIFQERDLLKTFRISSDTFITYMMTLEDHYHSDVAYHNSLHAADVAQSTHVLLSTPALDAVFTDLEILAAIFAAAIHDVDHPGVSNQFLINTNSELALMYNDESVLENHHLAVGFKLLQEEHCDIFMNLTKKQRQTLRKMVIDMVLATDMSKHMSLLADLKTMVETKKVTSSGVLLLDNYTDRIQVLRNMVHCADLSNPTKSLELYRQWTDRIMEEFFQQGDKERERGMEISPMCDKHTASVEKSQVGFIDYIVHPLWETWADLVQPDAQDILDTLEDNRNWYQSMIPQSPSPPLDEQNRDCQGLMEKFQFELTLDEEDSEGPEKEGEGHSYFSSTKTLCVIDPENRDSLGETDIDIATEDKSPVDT
# Method in brief: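 ACTOne HEK293 cells carry a modified cAMP-gated CNG channel and express endogenous PDE4; plated 1000 cells/well, compounds up to 22.9 uM final. Membrane-potential dye fluorescence (ex 535/em 590) was read; parental cells received 10 uM forskolin + 100 uM RO 20-1724.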
# [7] = molecular target: Cytochrome P450 2C9 (Homo sapiens) (UniProt P11712); assay: qHTS Assay for Inhibitors and Substrates of Cytochrome P450 2C9 (AID 883); note: % is set by controls: 0 for no effect and ±100 for the full control effect; nearly all actives have a fitted effect of over 60% in size
# Method in brief: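 Turnover of Luciferin-H (100uM, KM) by 10nM human CYP2C9 was measured over 60 min at 37C with NADPH regeneration; inhibitors and some substrates reduce luminescence. Data normalized to sulphaphenazole 57uM.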
# [8] = molecular target: Cytochrome P450 3A4 (Homo sapiens) (UniProt P08684); assay: qHTS Assay for Inhibitors and Substrates of Cytochrome P450 3A4 (AID 884); note: potency is the fitted concentration of half-maximal effect; nearly all actives have a fitted effect of over 50% in size
# Cytochrome P450 3A4 (Homo sapiens), sequence (P08684 whole entry, looked up): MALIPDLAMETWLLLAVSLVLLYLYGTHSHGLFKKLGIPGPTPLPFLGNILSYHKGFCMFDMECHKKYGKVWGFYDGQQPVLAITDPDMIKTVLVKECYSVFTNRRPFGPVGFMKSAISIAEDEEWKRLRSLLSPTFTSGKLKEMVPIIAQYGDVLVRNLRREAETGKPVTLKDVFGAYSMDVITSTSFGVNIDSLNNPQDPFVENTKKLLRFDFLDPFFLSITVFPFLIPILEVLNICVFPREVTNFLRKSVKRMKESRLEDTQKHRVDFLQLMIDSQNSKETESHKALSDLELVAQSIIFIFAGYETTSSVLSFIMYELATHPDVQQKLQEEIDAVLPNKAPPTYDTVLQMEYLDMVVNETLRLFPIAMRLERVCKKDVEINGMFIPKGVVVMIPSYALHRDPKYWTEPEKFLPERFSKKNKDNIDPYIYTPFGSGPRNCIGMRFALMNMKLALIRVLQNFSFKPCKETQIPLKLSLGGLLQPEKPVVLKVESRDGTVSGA
# Method in brief: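 Luminescent readout of luciferin produced by CYP3A4 (20 nM) dealkylation of Luciferin-PPXE, 25 uM (its KM). NADPH-driven reaction ran 60 min at RT after 10 min compound preincubation; data scaled to 57 uM ketoconazole as 100% inhibition.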
# [9] = molecular target: Cytochrome P450 3A4 (Homo sapiens) (UniProt P08684); assay: qHTS Assay for Activators of Cytochrome P450 3A4 (AID 885); note: nearly all actives have a fitted effect of over 65% in size
# Method in brief: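 CYP3A4 activity: Luciferin-PPXE O-dealkylation, 25uM substrate, 200mM KPO4, RT throughout. Read-out is luciferase luminescence; higher values reflect activation.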
# [10] = molecular target: Cytochrome P450 2D6 (Homo sapiens) (UniProt P10635); assay: qHTS Assay for Inhibitors and Substrates of Cytochrome P450 2D6 (AID 891);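 note: luciferin methyl ether substrate demethylated by CYP2D6 with NADPH regeneration; % is set by controls: 0 for no effect and ±100 for the full control effect; nearly all actives have a fitted effect of over 60% in size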
# Cytochrome P450 2D6 (Homo sapiens), sequence (P10635 whole entry, looked up): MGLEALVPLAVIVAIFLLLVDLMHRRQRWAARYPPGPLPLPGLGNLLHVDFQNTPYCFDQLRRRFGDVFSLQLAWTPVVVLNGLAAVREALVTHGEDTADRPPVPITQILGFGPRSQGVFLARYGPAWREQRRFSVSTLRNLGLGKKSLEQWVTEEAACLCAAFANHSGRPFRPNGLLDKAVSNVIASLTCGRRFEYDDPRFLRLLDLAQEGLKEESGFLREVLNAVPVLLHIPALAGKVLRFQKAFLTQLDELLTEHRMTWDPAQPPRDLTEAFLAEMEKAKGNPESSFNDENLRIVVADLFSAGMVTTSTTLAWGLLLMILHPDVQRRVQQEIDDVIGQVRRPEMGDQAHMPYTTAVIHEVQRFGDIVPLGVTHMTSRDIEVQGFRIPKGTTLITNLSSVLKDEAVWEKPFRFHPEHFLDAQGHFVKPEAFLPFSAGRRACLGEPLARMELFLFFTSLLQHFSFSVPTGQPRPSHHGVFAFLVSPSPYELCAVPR
# Method in brief: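 Luminescent read-out of luciferin formed by 5 nM human CYP2D6 demethylating 30 uM Luciferin-ME EGE (Km level) over 60 min at room temperature after NADPH regeneration addition. Data normalized to full inhibition by 1.43 uM quinidine.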
# [11] = molecular target: Cytochrome P450 2C19 (Homo sapiens) (UniProt P33261); assay: qHTS Assay for Inhibitors and Substrates of Cytochrome P450 2C19 (AID 899); note: nearly all actives have a fitted effect of over 60% in size; note: potency is the fitted concentration of half-maximal effect; for activity, negative = inhibition: % is set by controls: 0 for no effect and ±100 for the full control effect
# Cytochrome P450 2C19 (Homo sapiens), sequence (P33261 whole entry, looked up): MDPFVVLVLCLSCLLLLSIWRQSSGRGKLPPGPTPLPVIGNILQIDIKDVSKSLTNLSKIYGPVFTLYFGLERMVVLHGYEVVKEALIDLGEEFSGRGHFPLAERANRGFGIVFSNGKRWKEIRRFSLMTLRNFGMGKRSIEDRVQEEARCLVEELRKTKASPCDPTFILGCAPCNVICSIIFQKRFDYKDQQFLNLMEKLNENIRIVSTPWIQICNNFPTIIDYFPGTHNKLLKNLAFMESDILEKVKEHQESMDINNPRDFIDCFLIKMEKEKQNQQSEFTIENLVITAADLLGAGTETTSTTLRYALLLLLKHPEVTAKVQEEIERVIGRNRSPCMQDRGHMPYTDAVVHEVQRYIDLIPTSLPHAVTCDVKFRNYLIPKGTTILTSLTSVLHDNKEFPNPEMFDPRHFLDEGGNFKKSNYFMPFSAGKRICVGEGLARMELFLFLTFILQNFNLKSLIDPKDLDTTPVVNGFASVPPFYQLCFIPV
# Method in brief: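 Reactions contain 5nM enzyme, 10uM Luciferin-H EGE (KM) and 50mM KPO4; compound preincubates 10 min at 37C, NADPH regeneration starts turnover for 60 min. Luminescence after detection reagent gives activity.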
# [12] = qHTS Assay for Lipid Storage Modulators (AID 1519; calls by dose curve); details: Drosophila S3 cells, BODIPY lipid droplet/cell ratio, laser cytometry, cells loaded with oleic acid
# Method in brief: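 Cells seeded at 5,000 per well were treated with compounds over a concentration series and loaded with oleic acid (400 uM, as added). Lipid droplet fluorescence (488 nm excitation, 500-530 nm channel) was read by laser-scanning cytometry and normalized to 20 uM Triacsin C.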
# [13] = molecular target: Ubiquitin carboxyl-terminal hydrolase 1 (Homo sapiens) (UniProt O94782); assay: Inhibitors of USP1/UAF1: Pilot qHTS (AID 504865); note: potency is the fitted concentration of half-maximal effect; nearly all actives have a fitted effect of over 35% in size
# Ubiquitin carboxyl-terminal hydrolase 1 (Homo sapiens), sequence (O94782 whole entry, looked up): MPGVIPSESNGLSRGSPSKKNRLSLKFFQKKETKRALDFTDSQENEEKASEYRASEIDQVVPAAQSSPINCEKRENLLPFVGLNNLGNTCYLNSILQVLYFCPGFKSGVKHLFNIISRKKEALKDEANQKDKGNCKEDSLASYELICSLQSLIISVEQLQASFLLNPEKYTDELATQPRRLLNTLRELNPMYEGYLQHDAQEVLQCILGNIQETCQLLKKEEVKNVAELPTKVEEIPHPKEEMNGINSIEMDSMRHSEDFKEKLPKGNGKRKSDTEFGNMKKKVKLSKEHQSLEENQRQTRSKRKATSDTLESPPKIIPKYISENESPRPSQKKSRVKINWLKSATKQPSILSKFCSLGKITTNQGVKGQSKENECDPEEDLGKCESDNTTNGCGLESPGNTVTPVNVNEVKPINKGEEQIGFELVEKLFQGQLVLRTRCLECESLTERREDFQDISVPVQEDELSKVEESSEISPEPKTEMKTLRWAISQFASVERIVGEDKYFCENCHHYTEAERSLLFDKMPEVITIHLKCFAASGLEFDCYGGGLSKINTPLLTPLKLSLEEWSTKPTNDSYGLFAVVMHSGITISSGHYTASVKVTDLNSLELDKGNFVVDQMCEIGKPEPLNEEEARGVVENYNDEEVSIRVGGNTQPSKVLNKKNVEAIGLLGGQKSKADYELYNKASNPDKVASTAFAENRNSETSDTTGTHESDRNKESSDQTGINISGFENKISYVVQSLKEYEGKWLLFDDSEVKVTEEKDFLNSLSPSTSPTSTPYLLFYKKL
# Method in brief: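 USP1/UAF1 complex at 1 nM preincubated 15 min at room temperature with compound, then Ub-Rho substrate added at 150 nM final. Fluorescence (480/540 nm) read kinetically in 50 mM HEPES pH 7.8, 0.5 mM EDTA, 1 mM TCEP, 0.1 mg/ml BSA, 0.01% Tween-20.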
# [14] = molecular target: DNA dC->dU-editing enzyme APOBEC-3G (Homo sapiens) (UniProt Q9HC16); assay: qHTS for inhibitors of Vif-A3G interactions: Validation (AID 588379); note: 0% is about no effect
# DNA dC->dU-editing enzyme APOBEC-3G (Homo sapiens), sequence (Q9HC16 whole entry, looked up): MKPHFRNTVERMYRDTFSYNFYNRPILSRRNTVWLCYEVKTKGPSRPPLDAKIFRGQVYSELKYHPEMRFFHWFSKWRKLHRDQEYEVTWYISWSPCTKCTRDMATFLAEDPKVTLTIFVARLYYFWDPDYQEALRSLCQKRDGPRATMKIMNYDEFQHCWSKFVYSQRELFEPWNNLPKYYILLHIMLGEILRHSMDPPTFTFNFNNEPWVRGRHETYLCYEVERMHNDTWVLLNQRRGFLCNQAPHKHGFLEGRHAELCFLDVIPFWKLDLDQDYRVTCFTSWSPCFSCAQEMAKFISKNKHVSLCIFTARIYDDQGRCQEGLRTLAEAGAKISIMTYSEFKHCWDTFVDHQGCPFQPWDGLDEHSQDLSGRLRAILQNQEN
# Method in brief: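 Yellow fluorescence (Ex 488, Em 500-530) of Vif-coexpressing HeLa A3G-eYFP cells, scanned by Acumen cytometer, reports blocked A3G degradation. Cells plated at 700/well overnight at 37 deg C before compound addition, then a further overnight compound incubation at 37 deg C.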
# [15] = Confirmatory screen GU Rhodamine qHTS for Zika virus inhibitors qHTS (AID 1347157); note: potency is the fitted concentration of half-maximal effect; nearly all actives have a fitted effect of over 70% in size
# Method in brief: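 A qHTS format was used, with compound concentrations ranging up to 114 microM. Each compound was preincubated with 25 nM NS2B-NS3 protease, and the substrate was then added at 1.5 microM. Curves were fitted with a 4-parameter Hill model.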
# [16] = ZIKV-mCherry secondary qHTS for Zika virus inhibitors (AID 1347158); note: top concentration of the series differs between compounds
# Method in brief: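 This orthogonal imaging screen measured ZIKV-mCherry infection of Vero cells exposed to compound, MOI 1, 48-72 h. Percent infection came from segmented nuclei scored mCherry-positive above 3 SD of negative controls.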
# [17] = tested on: Zika virus NS2B-NS3 protease (linked); assay: 384 well plate NINDS AMC confirmatory qHTS for Zika virus inhibitors (AID 1347163); note: potency is the fitted concentration of half-maximal effect; nearly all actives have a fitted effect of over 50% in size
# Method in brief: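 Enzyme (5, 30 or 60 nM final) first met test compounds for ~15 min. The AMC-tagged peptide Ac-VKTGKR-AMC followed at 30 microM. Fluorescence was then recorded at 25 min and scaled against no-enzyme and no-inhibitor wells.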
# [18] = tested on: Zika virus NS2B-NS3 protease (linked construct); assay: 384 well plate NINDS Rhodamine confirmatory qHTS for Zika virus inhibitors (AID 1347164);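 note: fluorescence from protease cleavage of Ac-LKRR-rhodamine 110 substrate; top concentration of the series differs between compounds; plate controls were no-inhibitor control for no effect and no-enzyme control for full effect; nearly all actives have a fitted effect of over 65% in size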
# Method in brief: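 Linked NS2B-NS3 protease (final 5, 30 or 60 nM) preincubated ~15 minutes with compounds, then 10 microM Ac-LKRR-Rhodamine 110 added. Fluorescence (485/538 nm) read after 25 minutes at room temperature, normalized to no-enzyme and no-inhibitor controls.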
# [19] = Tertiary RLuc qRT-PCR qHTS assay for Zika virus inhibitors (AID 1347169); note: top concentration of the series differs between compounds; % is set by controls: 0 for no effect and ±100 for the full control effect; nearly all actives have a fitted effect of over 55% in size
# Method in brief: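 Vero cells (1,000/well) infected with recombinant ZIKV-RLuc (Cambodian) at MOI 1-2 after compound addition, 48-72 hrs at 37 degrees C. Live-cell Renilla luciferase substrate added; luminescence read after 1-1.5 hrs.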
# [20] = Confirmatory qHTS for small molecule stabilizers of the endoplasmic reticulum resident proteome: Secreted ER Calcium Modulated Protein (SERCaMP) assay (AID 1508628); note: potency is the fitted concentration of half-maximal effect; nearly all actives have a fitted effect of over 40% in size
# Method in brief: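 GLuc-SERCaMP-expressing SH-SY5Y cells, pretreated 16 h with compound, are challenged with thapsigargin to empty ER calcium stores; after 4 h, coelenterazine is added directly to the medium and luminescence is imaged.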
# [21] = Primary qHTS for small molecule stabilizers of the endoplasmic reticulum resident proteome: Secreted ER Calcium Modulated Protein (SERCaMP) assay (AID 1508630); note: % is set by controls: 0 for no effect and ±100 for the full control effect
# Method in brief: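 The SH-SY5Y reporter protocol was run at 3 concentrations up to 38.3 uM (primary) or 11 concentrations (follow-up): 16 h compound, 100 nM thapsigargin for 4 h, then extracellular luciferase luminescence.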
smiles,measurement,setting,value
COc1cc(-c2ccc(N=Nc3ccc4c(S(=O)(=O)O)cc(S(=O)(=O)O)c(N)c4c3O)c(OC)c2)ccc1N=Nc1ccc2c(S(=O)(=O)O)cc(S(=O)(=O)O)c(N)c2c1O,"activity change, negative = inhibition",[1],15% (inactive)
same,Potency,[2],12.6 µM (active) and 20 µM (active)
same,"activity, negative = inhibition",[3],-15.7% (inactive)
same,Potency,[4],> 20.6 µM (inactive) and > 46 µM (inactive)
same,Potency,[5],> 20.6 µM (inactive) and > 46 µM (inactive)
same,Potency,[6],inactive
same,Potency,[7],inactive
same,Potency,[8],15.8 µM (active)
same,Potency,[9],inactive
same,Potency,[10],inactive
same,Potency,[11],3.98 µM (active) and inactive
same,"activity change, negative = inhibition",[12]; at 25.7 µM (top of the series),3.4% (inactive)
same,max response,[12]; measured here: cell count channel max response,1.95%
same,max response,[12]; measured here: lipid channel max response,8.3%
same,Potency,[13],17.8 µM (active) and 8.91 µM (active)
same,Potency,[14],inactive
same,Potency,[15],2.82 µM (active)
same,Potency,[16],inactive
same,Potency,[17],7.08 µM (active)
same,Potency,[18],inactive
same,Potency,[19],inactive
same,Potency,[20],28.2 µM (active)
same,"activity change, negative = inhibition",[21],-28.6% [at 7.35 µM] (inactive)
